High-throughput results as filed in PubChem BioAssay.
Mcl1-Bid inh – Mcl-1/Bid binding inhibitors, primary screen, biochemical, TR-FRET, 1536-well. Induced myeloid leukemia cell differentiation protein Mcl-1 (Homo sapiens), Q07820. TR-FRET Mcl-1/Bid-Dy647 peptide binding. inhibition, % at 21.7 µM. actives 0.97% (n = 220,000). AID 1021, 2008;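 active means compounds that cut the binding signal by more than half at the single screening dose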;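 further: His-tagged Mcl-1 with europium anti-His antibody binding Bid BH3 peptide; 0% = Mcl-1 plus peptide wells and 100% = peptide-only wells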
Target sequence (Q07820 whole entry, looked up): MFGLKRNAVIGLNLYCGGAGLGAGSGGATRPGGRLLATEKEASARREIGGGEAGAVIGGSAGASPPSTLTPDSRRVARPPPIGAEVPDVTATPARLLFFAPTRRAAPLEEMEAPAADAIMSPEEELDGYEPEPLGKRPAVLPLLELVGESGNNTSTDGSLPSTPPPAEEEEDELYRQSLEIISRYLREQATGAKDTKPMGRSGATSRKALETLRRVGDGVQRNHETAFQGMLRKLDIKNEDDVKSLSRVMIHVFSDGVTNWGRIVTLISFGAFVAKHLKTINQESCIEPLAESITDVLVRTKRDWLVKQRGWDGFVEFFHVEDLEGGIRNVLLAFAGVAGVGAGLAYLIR
NCF1 inh – p47phox/p22phox peptide binding inhibitors, primary screen, biochemical, uHTS, NADPH oxidase regulatory subunit | Neutrophil cytosol factor 1 (Homo sapiens), P14598 | fluorescence polarization, 2 h | inhibition, % at 24.7 µM | actives 0.53% (n = 220,000);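 further: 0% = p47phox with labelled peptide and 100% = labelled peptide alone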
14-3-3 Bad PPI – inhibitors of 14-3-3 zeta/Bad binding, primary screen, biochemical, TR-FRET, bovine 14-3-3 zeta; 14-3-3 protein zeta/delta (Bos taurus), P63103; TR-FRET 14-3-3zeta/Dy647-pBad peptide displacement, 1 h; inhibition, % at 21.7 µM; actives 0.71% (n = 220,000); AID 781, 2007;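 active means inhibition above about 70%, limit read from the data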;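 further: 0% = full 14-3-3 plus peptide FRET controls and 100% = background without 14-3-3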
Mcl1 Noxa PPI – Mcl-1/Noxa binding inhibitors, primary screen, biochemical, TR-FRET, 1536-well | TR-FRET Mcl-1/Noxa peptide binding, 2 h | inhibition, % at 21.7 µM | actives 1.5% (n = 220,000);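 active means compounds that cut the protein-peptide binding signal by more than 50% relative to plate controls in a single-dose test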;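 further: His-tagged Mcl-1 with rhodamine Noxa BH3 peptide and terbium anti-His antibody; 0% = Mcl-1 plus Noxa peptide wells and 100% = peptide-only wells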
eIF4E-4G inh – eIF4E–eIF4G protein interaction inhibitors, primary screen, biochemical, uHTS, TR-FRET, eIF4GI fragment; inhibition, % at 21.7 µM; TR-FRET eIF4E-eIF4GI(517-606) binding, 2 h; Eukaryotic translation initiation factor 4E (Mus musculus) + Eukaryotic translation …; actives 0.37% (n = 220,000);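 further: 0% = full FRET control wells and 100% = background wells lacking eIF4GI fragment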
Bim-Mcl-1 – inhibitors of Bim peptide binding to Mcl-1, primary screen, biochemical, bead-based flow cytometry, multiplex. actives 0.1% (n = 190,000). inhibition, % at 10 µM. Bim peptide-Mcl-1 binding; in the data active means inhibition above about 40%;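 further: 0% = no compound tracer wells and 100% = peptide blocker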
* = called active by the depositor; . = no result shown; [ ] = dose if it differs, or a comment. A selection: hits, their analogues and other compounds. The true share with any hit is near 3.3%.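 How the source made its calls, unless noted: active means inhibition above about 30% (limit read from the data); inactive means the rest.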

SMILES	Mcl1-Bid inh	NCF1 inh	14-3-3 Bad PPI	Mcl1 Noxa PPI	eIF4E-4G inh	Bim-Mcl-1
Cc1nc2scc(-c3ccccc3)c2c(=O)n1N=C1C=CC(=O)C=C1	-8	12	-14	63*	5	1
Oc1[nH]c2ccccc2c1N=Nc1ncnc2c1oc1ccccc12	10	-16	46	65*	13	.
CCN(CC)c1cc(C)c2cc(NC(=O)c3ccc(Br)o3)ccc2n1	-17	-4	3	60*	4	1
COc1ccc(C(c2nnnn2C(C)(C)C)N2CCN(c3nc4ccccc4s3)CC2)cc1OC (centres undefined)	0	-14	7	7	-1	-6
COc1ccc2nc(NC(=O)c3cc(C)oc3C)sc2c1	-2	-20	13	-2	-4	0
O=C1CCCC(O)=C1C(C#Cc1ccccc1)C1=C(O)CCCC1=O	-4	11	4	52*	42*[fluorescence artefact?]	0
COc1ccc2nc(N3C(=O)/C(=C/c4ccccc4)NC3=S)sc2c1	17	-103	8	64*	9	-4
CCCS(=O)(=O)N1CCN(Cc2ccccc2OCC)CC1	41	-4	29	3	-1	0
O=C(Nn1cnnc1)c1ccccc1CCc1ccccc1	97*	-1	3	19	2	-5
Cc1cc(C)c2nc(-c3ccccn3)cc(C(=O)Nc3ccc(S(=O)(=O)Nc4cc(C)on4)cc3)c2c1	-3	-34	-2	36	6	-1
CC(=O)N1c2ccccc2Nc2ccccc21	-9	-8	-3	-1	-2	-3
c1ccc(Cc2nnc(-c3ccccc3)o2)cc1	-23	-1	3	-18	-2	0
CCOC(=O)c1cccc(Nc2nc(C)cc(C)n2)c1	10	-6	71*	3	0	-1
COc1cc(C2Nc3cccc4cccc(c34)N2)cc(OC)c1O	10	-19	-12	100*	14	12
Cn1c(-c2cc3c(C(F)(F)F)nn(C)c3s2)n[nH]c1=S	10	-12	-20	6	19	-4
COc1cc(NC(=O)c2cccs2)c(C(=O)OCC(=O)NCc2ccco2)cc1OC	28	-27	7	63*	-9	-3
CCCNCC1C(Oc2ccc(Cl)cc2)C(=O)N1c1ccccc1C (centres undefined)	-13	-3	-20	19	10	-4
CN(C1=C(NC(=O)c2ccc(Cl)cc2)C(=O)c2ccccc2C1=O)c1ccccc1	-54	9	-1	19	10	-6
CCOC(=O)c1c(NC(=O)c2ccccc2N(C)S(=O)(=O)c2ccccc2)sc2c1CCCC2	-26	5	-5	8	1	53*
O=C(N=Nc1c(O)[nH]c2ccc([N+](=O)[O-])cc12)c1ccccc1Cl	-7	-3	33	37	-2	.
COc1cccc(C2C3=C(N=c4s/c(=C\c5cccc(O)c5)c(=O)n42)c2ccccc2CC3)c1OC (centres undefined)	-20	-19	-1	15	0	-2
c1coc(C2Nc3cccc4cccc(c34)N2)c1	-21	24	-14	76*	17	15
O=S(=O)(c1ccc2nc(Cc3ccccc3)[nH]c2c1)N1CCOCC1	21	-5	88*	8	8	0
CC(=O)Nc1ccc(OCCCNC(=O)c2c(-c3ccccc3)noc2C)cc1	-5	-10	-14	3	35*	.
CCn1c2c(c(=N)c3ccccc31)CCC2	3	10	21	14	8	.
CCc1cc2c(=O)nc3n(c2s1)Cc1ccccc1/C3=C(/O)c1ccccc1Cl	-1	74*	-1	13	-5	2
